# Experimental data reported in PubChem BioAssay AID588726 (The Scripps Research Institute Molecular Screening Center, 2011).
# The whole screen tested about 360,000 compounds, of which about 8,200 (2.3%) were called active. No stated cut-off is given here; in the data, active means inhibition above about 27%; inactive means the rest. Only a selection was taken, and actives are over-represented in it overall.
# Target: Fructose-bisphosphate aldolase (Mycobacterium tuberculosis (strain ATCC 25618 / H37Rv)) (UniProt P9WQA3)
# Assay: Mtb FBA enzyme inhibitors, primary screen, biochemical, fluorescence, strain H37Rv (AID 588726);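 further: 0% = vehicle and 100% = reference inhibitor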
# Conditions: purified M. tuberculosis FBA, fluorescence read-out, at 1 µM, stronger effect = higher value
# Fructose-bisphosphate aldolase (Mycobacterium tuberculosis (strain ATCC 25618 / H37Rv)), sequence (P9WQA3 whole entry, looked up): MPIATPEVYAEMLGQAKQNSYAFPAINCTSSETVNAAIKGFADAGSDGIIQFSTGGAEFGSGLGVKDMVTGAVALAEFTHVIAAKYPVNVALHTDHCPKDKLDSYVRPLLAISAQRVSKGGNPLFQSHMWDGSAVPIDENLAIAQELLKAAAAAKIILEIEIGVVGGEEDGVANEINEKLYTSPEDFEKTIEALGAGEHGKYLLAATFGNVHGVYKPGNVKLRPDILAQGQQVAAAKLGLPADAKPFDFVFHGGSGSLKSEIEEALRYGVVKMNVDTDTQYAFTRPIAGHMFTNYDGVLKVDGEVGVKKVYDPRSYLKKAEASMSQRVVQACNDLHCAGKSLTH
row,SMILES,inhibition
1,CSc1ccc(CN2CCC2(C)C(=O)NCc2ccccc2Br)cc1 (stereo not drawn),-0.17% (inactive)
2,CC1(C)CC(=O)c2cc(OCC(=O)NCC3CCCO3)ccc2O1 (stereo not drawn),78.8% (active)
3,CC(=O)N1CC[n+]2c(-c3ccc([N+](=O)[O-])cc3)csc21,-3.76% (inactive)
4,Cc1ccc(-c2nc(C#N)c(NCCCn3ccnc3)o2)cc1,71.6% (active)
5,COc1ccc(/C=N/NC(=O)C(C)N(c2ccc(OC)cc2)S(C)(=O)=O)cc1 (stereo not drawn),-1.16% (inactive)
6,CCn1nc(C)cc1C(=O)N1CCCC(C(=O)c2cccc(OC)c2)C1 (stereo not drawn),-1.49% (inactive)
7,CCCn1nc(NS(=O)(=O)c2ccc(F)cc2)c2cc3ccccc3nc21,1.96% (inactive)
8,Cc1cccc(C(=O)C(O)(c2ccccc2)C2CCCCC2=O)c1 (stereo not drawn),3.06% (inactive)
9,CC(=O)Nc1ccc(S(=O)(=O)NCCC(=O)N2CCN(c3ccccc3Cl)CC2)cc1,3.53% (inactive)
10,CC(=O)c1nn(-c2cccc(C(F)(F)F)c2)c(=O)[nH]c1=O,2.77% (inactive)
11,COc1ccc(-c2cc(=O)oc3cc(OCC(=O)N(C)C4CCS(=O)(=O)C4)ccc23)cc1 (stereo not drawn),3.8% (inactive)
12,CC(=O)Nc1ccc(-c2nc3ccccc3o2)cc1,60.6% (active)
13,CN(C)C(=O)c1cccn(Cc2cccc(C(F)(F)F)c2)c1=O,0.45% (inactive)
14,CCOC(=O)c1sc(/N=C/Nc2nc(C)c(C(=O)OCC)s2)nc1C,2.19% (inactive)
15,CC(NC(=O)COc1ccccc1)C(=O)NC1=NCCS1 (stereo not drawn),2.42% (inactive)
16,CC(C)C(NC(=O)OCc1ccccc1)C(=O)OCC(=O)N1C(C)CCCC1C (stereo not drawn),2.57% (inactive)
17,CCn1c(=O)cc(SCC(=O)NCCC2=CCCCC2)c2ccccc21,6.21% (inactive)
18,COc1cc(CCN=Cc2ccccc2O)c([N+](=O)[O-])cc1OC,1.91% (inactive)
19,CC(=O)c1cc2c(cc1NC(=O)CN1CCCCCC1)OCO2,0.04% (inactive)
20,COc1ccc(N)c(C)c1,1.98% (inactive)

row,SMILES,inhibition
1,C=CCn1c(C(C)NC(=O)CC)nc2ccccc21 (stereo not drawn),3.68% (inactive)
2,CC(C)C(=O)N1CCN(c2nc(-c3ccccc3)c3c(c2C#N)CC(C)(C)OC3)CC1,18.4% (inactive)
3,COC(=O)c1c(-c2cccs2)csc1NC(=O)CSc1ncnc2sc(C)c(C)c12,1.16% (inactive)
4,Cc1cc(C)nc(SCc2cn3c(C)cc(C)nc3n2)n1,78.2% (active)
5,O=C(NCCN1CCOCC1)c1cc(Sc2cccc(Cl)c2)nc2ccccc12,-0.13% (inactive)
6,Cc1cc(C)c2nc3nc(C)cc(C)c3c(N)c2c1,42.9% (active)
7,O=C(NC1CCN(Cc2ccccc2)CC1)c1ccc(Oc2cc(Cl)cc(Cl)c2)o1,1.42% (inactive)
8,C[C@@H]1CN([C@@H](C)CO)C(=O)c2cc(Br)cnc2O[C@@H]1CN(C)C(=O)C1CCCCC1,-2.01% (inactive)
9,COc1ccc(-c2ccc(C(=O)NC(C)C)c3occc23)c(C)c1,69.8% (active)
10,COc1ccccc1CNC(=O)C1CCN(C(=O)[C@@H]2Cc3ccccc3CN2)CC1,-1.63% (inactive)
11,CC(C)CNC(=O)/C=C/C(=O)O,10.5% (inactive)
12,CCCCC(=O)Nc1ccc2c(c1)C(=O)NC2=O,42.1% (active)
13,CCc1nc2c(OCC(=O)C(C)(C)C)cccn2c1N(C)C(=O)c1ccccc1F,-0.18% (inactive)
14,CC(=O)N(CN1C(=O)C2C3C=CC(C3)C2C1=O)c1cccc(Cl)c1 (stereo not drawn),-0.27% (inactive)
15,CCNC(=O)CN(c1ccc(C)cc1)S(=O)(=O)c1ccc(SC)cc1,-1.29% (inactive)
16,CCN(CC)CCCNC(=S)N(CCO)Cc1cc2cc3c(cc2[nH]c1=O)OCO3,13.2% (inactive)
17,Cc1nc2nc(COc3ccccc3)[nH]n2c(=O)c1Cc1ccccc1,1.84% (inactive)
18,COc1ccc(NC(=O)C2Cc3c(-c4ccc5c(c4)OCO5)ccnc3O2)cn1 (stereo not drawn),64.8% (active)
19,C=CCN1CN(S(=O)(=O)c2ccc(OC)cc2)c2nc3ccccc3nc21,6.64% (inactive)
20,COc1cccc(NC(=O)CSc2nnc(C3CCCCC3)n2N)c1,-1.25% (inactive)

row,SMILES,inhibition
1,O=C(NCCCn1ccnc1)C1CCCN(S(=O)(=O)c2cc(Cl)ccc2Cl)C1 (stereo not drawn),-0.78% (inactive)
2,CC(C)C1Nc2c(C(=O)O)cccc2C(Nc2ccccc2C(=O)O)C1(C)C (stereo not drawn),107% (active)
3,COc1ccccc1-n1c(C)nc2cc(C(=O)NCc3ccc4c(c3)OCO4)ccc21,0.13% (inactive)
4,Cc1ccc(CN2CCC(N3CCC(C(=O)NCC4CCCO4)CC3)CC2)o1 (stereo not drawn),-1.69% (inactive)
5,CC1CCc2c(c3ccccc3[nH]c2=O)O1 (stereo not drawn),-0.34% (inactive)
6,COc1cccc(NC(=O)CN(C)C(=O)CSC(=S)N2CCCC2)c1,3.18% (inactive)
7,O=c1[nH]c2ccccc2n2c(-c3ccccc3)nnc12,4.09% (inactive)
8,Cc1nn(-c2ccccc2)nc1C(=O)OCC(=O)N1CCCCC1C (stereo not drawn),31.5% (active)
9,O=C1C=C(c2ccccc2)CCC1,3.76% (inactive)
10,O=C(COC(=O)c1ncc(Cl)c(Cl)c1Cl)NCc1ccccc1,3.15% (inactive)
11,O=C(C1CCCO1)N1CCC(c2nc3ccccc3[nH]2)CC1 (stereo not drawn),-0.87% (inactive)
12,CSc1cccc(NC(=O)C2CCCN2S(=O)(=O)c2ccc3c(c2)CCC(=O)N3)c1 (stereo not drawn),1.45% (inactive)
13,CC(=O)NCCC(=O)Nc1nc(C)c(Cc2ccc3c(c2)OCO3)s1,-0.89% (inactive)
14,COc1ccc(/C=N/n2c(C)cc(C)cc2=O)cc1,3.54% (inactive)
15,N#CC1(NC(=O)COc2ccc3oc4ccccc4c3c2)CCCCC1,-0.49% (inactive)
16,O=C(c1c(F)cccc1F)N1CCN(c2ncc(Br)cn2)CC1,-0.3% (inactive)
17,CC1CCCN(c2ccc(C(=O)NCCc3ccccc3)cn2)C1 (stereo not drawn),2.27% (inactive)
18,Cc1nc(NNC(=O)c2ccccc2)cc(-c2ccccc2)n1,1.26% (inactive)
